Reference: PubChem BioAssay (Tox21)
Values without a mark were called inactive. Active and inactive are the calls of the source. Calls follow the shape of the dose curve; as a rule, active = well fitted curve in the direction sought with a large enough effect in the repeat runs; inconclusive = weak or mixed curves; inactive = flat fitted curve, though single readings scatter.

Assay: qHTS assay to test for compound auto fluorescence at 590 nm (red) in HEK293 cell free culture (AID 720683)
Conditions: cell-free medium autofluorescence, Ex540/Em590 red; series mostly up to 91.3 µM; fluorescence, % of fluorescent control: at the top concentration
From the text: U.S. Tox21 Program National Center for Advancing Translational Sciences [NCATS] NIH Chemical Genomics Center [NCGC] U.S. Environmental Protection Agency [EPA] National Institutes of Environmental Health Sciences [NIEHS] National Toxicology Program [NTP] U.S. Food and Drug Administration [FDA] Tox21 Assay Overview: Compound auto fluorescence often interferes with screening of the compound library against various biological targets and signaling pathways. Some of these compounds may have fluorophoric properties. Such properties may interfere with the assay outputs resulting in false positives and/or negatives. To decrease such complications and ensure the compound activities are relevant in terms of biological response, the Tox21 10K compound library was screened for auto fluorescence. From the fluorophores used as reporter signals in our screening assays, the auto fluorescence equivalencies of compounds against three fluorophores have been evaluated: Triamterene, Fluorescein and Rose Bengal sodium for blue, green and red fluorescence, respectively. The fluorescence intensities were measured using Excitation/Emission wavelengths at 405/460nm, 485/535nm and 540/590nm for blue, green and red labels, respectively. This assay includes the red fluorescence data.
Tox21 Assay Protocol Summary: 5 uL of culture medium (DMEM containing 10% FBS) per well was dispensed into black wall/clear bottom 1536-well plates using a Multidrop Combi Dispenser (ThermoFisher Scientific, Waltham, MA). After 23 nL compound or DMSO vehicle was transferred into assay plate by a pintool work station (Kalypsys, San Diego, CA), fluorescence intensities in the assay plates were measured by an Envision (PerkinElmer, Shelton, CT) plate reader using three labels for measuring blue, green and red fluorescence at […] 460, 535 and 590nm respectively.
% is scaled to controls: 0 for no effect and ±100 for the full control effect.

Q: Which outcome does the source give for `CCCCC(C=O)CC` (stereo not given) here?
A: The outcome was “inactive”.

Q: Which outcome does the source give for `CC(C)=CCl` here?
A: The outcome was “inactive”.

Q: For `Cc1ccc(C(C)C)c(O)c1`, which outcome is on record?
A: Its outcome is “inactive”.

Q: With `CC(C)c1cccc(C(C)C)c1` as the molecule, how does the outcome read?
A: Its outcome is “inactive”.

Q: Which outcome does the source give for `C=Cc1ccc(C)cc1` here?
A: The outcome was “inactive”.

Q: With `CCCOC(=O)c1ccccc1` as the molecule, how does the outcome read?
A: The outcome was “inactive”.

Q: For `N#Cc1ccccc1`, which outcome is on record?
A: The outcome was “inactive”.

Q: For `O=C(OCC1CCC2OC2C1)C1CCC2OC2C1` (stereo not given), which outcome is on record?
A: Its outcome is “inactive”.

Q: Which outcome does the source give for `C[C@]12CCC(=O)C=C1CC[C@@H]1[C@@H]2[C@@H](O)C[C@@]2(C)[C@H]1CC[C@]2(O)C(=O)CO` here?
A: Its outcome is “inactive”.

Q: With `Brc1ccc(Br)c(Br)c1` as the molecule, how does the outcome read?
A: Its outcome is “inactive”.

Q: For `COC(=O)c1cccnc1`, which outcome is on record?
A: The outcome was “inactive”.

Q: Which outcome does the source give for `CC(=O)OC1CC(C)OC(C)O1` (stereo not given) here?
A: Its outcome is “inactive”.

Q: Which outcome does the source give for `COCCOC(=O)c1ccccc1C(=O)OCCOC` here?
A: The outcome was “inactive”.

Q: Which outcome does the source give for `c1ccc(Oc2ccccc2)cc1` here?
A: The outcome was “inactive”.

Q: With `OC1C(O)C(O)C(O)C(O)C1O` (stereo not given) as the molecule, how does the outcome read?
A: Its outcome is “inactive”.

Q: With `CCO[Si](CCCN)(OCC)OCC` as the molecule, how does the outcome read?
A: Its outcome is “inactive”.

Q: For `CC1(C)NC(=O)NC1=O`, which outcome is on record?
A: Its outcome is “inactive”.

Q: With `CCCCCCO` as the molecule, how does the outcome read?
A: Its outcome is “inactive”.

Q: For `O=C(O)c1cc2ccccc2cc1O`, which outcome is on record?
A: Its outcome is “inactive”.

Q: With `OCc1cccc(Oc2ccccc2)c1` as the molecule, how does the outcome read?
A: The outcome was “inactive”.

Q: For `O=C(O)c1ccc(C(=O)O)c(C(=O)O)c1`, which outcome is on record?
A: Its outcome is “inactive”.

Q: Which outcome does the source give for `Clc1ccccn1` here?
A: Its outcome is “inactive”.

Q: With `CCCCCCCO` as the molecule, how does the outcome read?
A: The outcome was “inactive”.

Q: For `COc1ccc(OC)cc1`, which outcome is on record?
A: The outcome was “inactive”.

Q: With `O=C(O)c1ccccc1C(=O)O` as the molecule, how does the outcome read?
A: Its outcome is “inactive”.

Q: For `CCNc1cccc(C)c1`, which outcome is on record?
A: The outcome was “inactive”.

Q: With `NCCNCCN` as the molecule, how does the outcome read?
A: The outcome was “inactive”.

Q: For `CCCCOC(=O)c1ccc(N)cc1`, which outcome is on record?
A: Its outcome is “inactive”.

Q: Which outcome does the source give for `CC1(C)CC(N)CC(C)(CN)C1` (stereo not given) here?
A: The outcome was “inactive”.

Q: For `NC(=S)NNC(N)=S`, which outcome is on record?
A: Its outcome is “inactive”.

Q: Which outcome does the source give for `CC(C)OC(=O)COc1ccc(Cl)cc1Cl` here?
A: Its outcome is “inactive”.

Q: For `COc1ccc(CCC(C)=O)cc1`, which “fluorescence, % of fluorescent control” value is on record?
A: Its value is 0.336%.

Q: For `CCCCCC(=O)O`, which outcome is on record?
A: Its outcome is “inactive”.

Q: With `CC(C)CC(=O)CC(C)CC(C)C` (stereo not given) as the molecule, how does the outcome read?
A: Its outcome is “inactive”.

Q: Which outcome does the source give for `CCNc1ccccc1` here?
A: The outcome was “inactive”.

Q: Which outcome does the source give for `CCCCCCCC=O` here?
A: The outcome was “inactive”.

Q: For `CC(=O)c1ccc(O)cc1`, which outcome is on record?
A: The outcome was “inactive”.

Q: Which outcome does the source give for `COc1ccc(N)c(C)c1` here?
A: Its outcome is “inactive”.

Q: Which outcome does the source give for `CC(=O)OCCOC(C)=O` here?
A: Its outcome is “inactive”.

Q: For `c1ccc2c(c1)Cc1ccccc1-2`, which outcome is on record?
A: Its outcome is “inactive”.
